Screening data as filed in PubChem.
IL1B secr inh: inflammasome signaling inhibition, IL-1 beta readout; activity change, % at 57.5 µM; AID 743279; actives 4.7% (n = 360,000); THP-1 LPS/ATP IL-1B secretion, AlphaLISA, 16 h; stronger effect = lower value; in the data active means activity change below about -50%; inconclusive means mostly about -30% to -49%; further: on the % scale 0 is the no-effect control and ±100 the full control effect
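Secreted IL-1B measured by AlphaLISA bead assay after 16 h compound exposure of THP-1 cells; compounds (final up to 57.5 uM) added 1 h before LPS (250 ng/mL) and ATP (1.25 mM) stimulation; lower signal means less secretion.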
Vif-A3F inh: Vif-A3F binding inhibition; HeLa A3F-eYFP + Vif (tagged APOBEC3F with the HIV-1 protein that degrades it), YFP fluorescence increase; Potency, µM (doses to about 46.1 µM), for inactives: at the highest dose activity, negative = active; actives 0.2% (n = 390,000); further: potency means the concentration at half of the fitted maximal effect; % of control where 0% means no effect; nearly all actives have a fitted effect of over 65% in size
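Fluorescence increase (Ex 488/Em 500-530) after overnight compound treatment at 37 deg C flags inhibition of Vif-driven A3F-eYFP loss in stable HeLa A3F-eYFP/Vif cells seeded overnight beforehand.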
Giardia kill: Giardia lamblia killing | actives 0.15% (n = 340,000) | Giardia lamblia trophozoite viability | AID 540267 | activity change, % at 7.66 µM, hits read low; in the data active means activity change below about -80%; inconclusive means between about -30% and that limit;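 further: parasites exposed to compound for two days anaerobically before the ATP read; on the % scale 0 is the no-effect control and ±100 the full control effect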
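Trophozoites 100 cells/well + cpd; 48 hrs, 37 deg C, anaerobic. ATPLite 1-Step added, 15-30 min RT, luminescence read (ATP-based viability).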
SW480 rerep: inducers of DNA re-replication in SW480 colon cancer cells; SW480 DNA re-replication, Hoechst DNA content imaging, 48 h; Potency, µM (highest dose often 46.1 µM), without a hit: top-dose re-replication activation, actives largely listed as activators; actives 1.8% (n = 340,000); AID 624297; further: potency means the concentration at half of the fitted maximal effect; % of control where 0% means no effect; nearly all actives have a fitted effect of over 55% in size
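First, 250 cells per well were seeded. Next, compound or vehicle (23 nL) was pinned in, plates sat 48 hr at 37 C. Finally Hoechst was added for 40 min before fluorescence scanning.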
MCF10A rereplic: inducers of DNA re-replication in MCF 10A breast cells; MCF 10A DNA re-replication, Hoechst nuclear intensity, 48 h; Potency, µM (doses to about 46.1 µM), inactives show top-dose activity, positive = re-replication, actives largely listed as activators; actives 2.9% (n = 350,000); further: potency means the concentration at half of the fitted maximal effect; % of control where 0% means no effect; nearly all actives have a fitted effect of over 50% in size
Vif-APOBEC3G blk: inhibitors of Vif-APOBEC3G interaction; AID 602310; HeLa A3G-eYFP + Vif (tagged APOBEC3G with the HIV-1 protein that degrades it), YFP fluorescence, overnight; actives 0.076% (n = 410,000); Potency, µM (titrated, usually from 46.1 µM), inactives show at the top dose activity, negative = active, most hits filed as inhibitors; Q9HC16; further: potency means the concentration at half of the fitted maximal effect; on the % scale 0 is the no-effect control and ±100 the full control effect; nearly all actives have a fitted effect of over 60% in size
Target sequence (Q9HC16 whole entry, looked up): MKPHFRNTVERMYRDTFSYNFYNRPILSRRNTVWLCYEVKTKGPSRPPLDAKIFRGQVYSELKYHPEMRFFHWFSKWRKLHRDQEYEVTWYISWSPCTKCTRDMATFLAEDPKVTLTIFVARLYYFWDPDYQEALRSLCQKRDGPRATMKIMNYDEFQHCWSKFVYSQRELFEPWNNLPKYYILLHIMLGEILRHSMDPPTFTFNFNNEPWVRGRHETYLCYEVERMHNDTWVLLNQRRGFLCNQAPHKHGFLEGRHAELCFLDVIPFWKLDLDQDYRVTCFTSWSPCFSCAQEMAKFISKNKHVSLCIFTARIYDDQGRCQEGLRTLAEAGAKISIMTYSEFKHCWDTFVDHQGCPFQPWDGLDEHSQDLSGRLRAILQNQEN
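HeLa cells stably expressing Vif and C-terminally eYFP-tagged A3G, seeded overnight at 37 deg C, then exposed to compound by pintool overnight at 37 deg C. Rise in yellow fluorescence (Ex 488/Em 500-530, Acumen) marks blocked Vif-driven A3G degradation.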
The depositor's hits bear a star; ? = inconclusive; · = no result shown; [ ] = dose if it differs, or a comment. Rows were chosen to be rich in hits. Some 6.9% of all compounds tested hit in one or more screens of this group. Unless noted, the call rests on the fitted dose curve; in most records, active means well fitted curve in the direction sought with a large enough effect; inconclusive means small, poorly fitted or top-dose-only effect, or another doubt; inactive means no such curve, though single readings can be large; an effect the other way counts as inactive or inconclusive.

SMILES	IL1B secr inh	Vif-A3F inh	Giardia kill	SW480 rerep	MCF10A rereplic	Vif-APOBEC3G blk
Cc1cccc(-c2onc3ccc(C(=O)/C=C/N(C)C)cc23)c1	-7.9	-0.9%	-28.9	?	?	-3.1%
COc1ccc2cc3c(N)nn(C(=O)Cc4ccccc4OC)c3nc2c1	-60.1*	-3.0%	1.6	13.3%	5.0%	2.1%
Cc1cc(C[n+]2cc(Cl)ccc2N)c2ncccc2c1	-76.0*	-3.4%	1.2	-2.6%	5.5%	0.6%
COc1ccc(C(=O)CC(=O)C(=O)Nc2ccc(Cl)cc2)cc1	2.6	-21.0%	-7.6	19.9%	17.0%	0.0%
COc1cccc(N2CCN(C(=O)CN3CCSc4ccccc43)CC2)c1	·	-1.8%	·	·	·	-6.1%
O=C(Nc1cccc(Br)c1)N1CCC(CN2CCCCCC2)CC1	·	7.5%	·	·	·	0.6%
COC(=O)c1c(C)oc2ccc(N(C(=O)Oc3ccccc3)S(=O)(=O)c3ccc(C(C)(C)C)cc3)cc12	·	-4.7%	·	·	·	2.8%
COc1cc(C(CC(=O)Nc2cccc(C(C)=O)c2)N2Cc3ccccc3C2=O)cc(OC)c1OC (centres undefined)	·	7.0%	·	·	·	-0.9%
CSc1ccc(/C=C/C(=O)c2ccc(O)cc2)cc1	-79.4*	-7.5%	-18.1	21.4%	?	-10.3%
CC(=O)Nc1cccc(-c2ccnc3c2CC(C(=O)Nc2ccc(C(C)C)cc2)O3)c1 (centres undefined)	-51.0*	·	·	·	·	-11.5%
O=C(Nc1ccc([N+](=O)[O-])cc1Cl)c1cc(Cl)cc(Cl)c1O	·	·	-3.2	·	·	-3.6%
CCCCn1c(CNC(=O)c2cccs2)nc2ccccc21	4.8	9.5%	0.1	-3.0%	2.9%	6.2%
O=C(N/N=C/c1ccc(O)cc1O)/C(=C/c1ccccc1)CCO	59.6	7.1%	-11.1	?	18.4µM*	-0.1%
Cc1c(Cl)cccc1NC(=O)CSc1nc(=O)n(Cc2cccnc2)c2c1CCC2	·	-7.5%	·	·	·	6.5%
CC(C)(C)OC(=O)N1CCC(c2c(C(=O)NC3CCCCC3)cnn2-c2cccc(F)c2)CC1	·	-0.3%	·	·	·	0.9%
COc1cc2c(C#N)c(N3CCc4ccccc4C3)nc(N)c2c(N)n1	-53.6*	0.5%	5.7	16.4%	?	-27.2%
CCN=c1scc(C)n1/N=C/c1cc(Br)c(O)c(OC)c1	6.0	-1.3%	-1.2	7.0%	20.6µM*	-8.0%
COc1ccc2nc3ccccc3nc2c1NC(=O)c1ccc(Br)cc1	18.4	6.31µM*	5.9	-0.2%	?	?
CCCOc1cccc(C(=O)N2CCCCC2CCN2CCCCC2)c1 (centres undefined)	·	-9.1%	·	·	·	-1.5%
CCCCCc1c(-c2ccccc2F)ncn1CCc1ccccc1OC	-95.3*	·	·	·	·	·
CCc1nc(NCc2ccccn2)c2oc3ccccc3c2n1	-68.0*	3.4%	18.0	7.9%	20.5%	-3.8%
COc1ccc(C(=O)OCCc2sc[n+](CC(=O)c3ccccc3)c2C)cc1	-55.3*	5.4%	-22.0	-19.4%	?	-0.1%
CC(=O)Oc1ccc(OC(C)=O)c(SCCCCCN2CCOCC2)c1	0.0	-9.4%	-1.6	?	4.11µM*	?
Cc1sc2c(c1C)c(=O)n(-c1ccc(Cl)cc1)c(=O)n2Cc1c(F)cccc1Cl	·	3.9%	·	·	·	2.4%
Cc1ccc(NC(=S)Nc2ccc(F)cc2)cc1C	-58.0*	?	14.3	5.8%	9.8%	3.4%
SMILES	IL1B secr inh	Vif-A3F inh	Giardia kill	SW480 rerep	MCF10A rereplic	Vif-APOBEC3G blk
Cc1c(CCCN)c2ccccc2n1Cc1ccccc1	-71.1*	-5.3%	-4.8	?	?	-1.5%
O=C(NNC(=O)c1ccc2ccccc2c1O)NC1CCCCC1	-26.2	-9.9%	18.7	-4.6%	-15.0%	-7.8%
Cc1ccc(NC(=O)C(Cc2c[nH]c3ccccc23)NC(=O)OCC(C)C)cc1 (centres undefined)	·	-1.6%	·	·	·	-9.3%
CC(C)c1ccc(NC(=O)C2Cc3c(-c4ccc5c(c4)OCO5)ccnc3O2)cc1 (centres undefined)	-57.5*	·	·	·	·	-4.4%
CN(C)/C=C/C(=O)c1ccc(Cl)cc1	-18.9	1.0%	26.9	-0.6%	18.4µM*	3.0%
N=c1c(C(=O)NCC2CCCO2)cc2c(=O)n3ccccc3nc2n1Cc1cccnc1 (centres undefined)	-0.5	-15.7%	11.6	10.3µM*	12.6µM*	-0.1%
CC1=C(C(=O)Nc2cccc(C(=O)N3CCN(c4cccc(C(F)(F)F)c4)CC3)c2)SCCO1	-60.7*	1.8%	-20.2	?	19.2%	5.0%
CCOC(=O)N1CCN(c2c(NCc3ccc(Cl)cc3)c(=O)c2=O)CC1	0.0	-4.0%	4.3	6.51µM*	10.3µM*	?
CC(C)Oc1ccc(CNC(=O)C2CCN(c3nc4ccccc4nc3C(F)(F)F)CC2)cc1	·	1.7%	·	·	·	?
O=C(Nc1ccccc1Oc1ccccc1)c1cc([N+](=O)[O-])ccc1Cl	-4.5	7.8%	4.5	?	?	-5.1%
Cc1cc(-c2ccccc2)c2c3c(c(-c4ccccc4)n2n1)c(=O)n(C)c(=O)n3C	28.0	25.1µM*	-11.1	8.3%	-6.1%	?
O=C(Nc1cccc(S(=O)(=O)N2CCOCC2)c1)c1ccc(Cl)c([N+](=O)[O-])c1	-98.7*	4.3%	1.7	16.4µM*	9.2µM*	0.8%
CCOc1ccc(NC(=O)c2cc3sc(Cl)cc3n2CC)cc1	·	1.1%	·	·	·	0.9%
Cc1cc(C(=O)N[C@H](c2ccccc2)[C@@]2(C)C[C@@H]2[C@@H](C)C(=O)Nc2ccc3ccccc3c2)n(C)n1	0.0	6.6%	-10.8	14.6µM*	?	-1.7%
CCc1ccc(CN(C)C(=O)c2cc(S(=O)(=O)N3CCN(CC)CC3)ccc2Cl)cc1	-67.0*	-5.4%	-24.3	-65.3%	?	1.6%
Oc1ccc2ccccc2c1C=NNc1ccccn1	126.5	-13.8%	-1.1	7.31µM*	?	-12.0%
CCc1cc(=O)oc2cc(OCC(=O)NCc3ccccn3)ccc12	?	-4.7%	9.2	11.6µM*	?	0.7%
CSc1ccc(CCNc2ncnc3onc(-c4ccc(Cl)cc4)c23)cc1	·	-2.4%	·	·	·	10.7%
Cc1ccc(-c2cc3nc(-c4ccccc4)cc(C(F)(F)F)n3n2)cc1	·	0.3%	·	·	·	-0.6%
CCOc1cc(/C=C/c2nc3ccccc3c(=O)[nH]2)ccc1O	-3.3	0.6%	0.6	-5.8%	?	-26.1%
Oc1c(CNc2ccccc2)cc(COCc2ccccc2)c2cccnc12	·	-1.6%	?	0.461µM*	7.7%	-5.5%
CCOC(=O)c1c(Nc2ccc(C)cc2)nnc(-c2ccccc2)c1-c1ccccc1	·	3.7%	·	·	·	4.2%
Cc1nc2ccccc2n1/N=C/c1ccc([N+](=O)[O-])o1	-97.4*	-8.7%	?	5.8%	1.5%	-7.0%
CCN(C(=O)CSc1nc2ccccc2n1CC(=O)N1CCCC(C)C1)c1ccccc1 (centres undefined)	·	1.1%	·	·	·	-2.7%
COc1cc2c(NC3CCN(C)CC3)nc(N3CCCCC3)nc2cc1OCCOCCN(C)C	·	·	·	·	·	0.8%
CCOc1ccc(CCNC(=O)c2ccc(CS(=O)(=O)Cc3ccccc3Cl)o2)cc1OCC	·	-0.6%	·	·	·	-2.0%
